{"source": "PubChem BioAssay (Tox21)", "note": "Inconclusive results are not listed. Unmarked numbers belong to inactive results. Calls follow the shape of the dose curve; as a rule, active = well fitted inhibition curve with a large enough effect in the signal ratio in the repeat runs, with a control signal flat; inconclusive = weak or mixed curves, or effect the other way; inactive = flat fitted curve, though single readings scatter; the % refers to the signal ratio. % is scaled to controls: 0 for no effect and ±100 for the full control effect.", "data": [{"biological_target": "D(2) dopamine receptor (Homo sapiens) (UniProt P14416)", "sequence (P14416 whole entry, looked up)": "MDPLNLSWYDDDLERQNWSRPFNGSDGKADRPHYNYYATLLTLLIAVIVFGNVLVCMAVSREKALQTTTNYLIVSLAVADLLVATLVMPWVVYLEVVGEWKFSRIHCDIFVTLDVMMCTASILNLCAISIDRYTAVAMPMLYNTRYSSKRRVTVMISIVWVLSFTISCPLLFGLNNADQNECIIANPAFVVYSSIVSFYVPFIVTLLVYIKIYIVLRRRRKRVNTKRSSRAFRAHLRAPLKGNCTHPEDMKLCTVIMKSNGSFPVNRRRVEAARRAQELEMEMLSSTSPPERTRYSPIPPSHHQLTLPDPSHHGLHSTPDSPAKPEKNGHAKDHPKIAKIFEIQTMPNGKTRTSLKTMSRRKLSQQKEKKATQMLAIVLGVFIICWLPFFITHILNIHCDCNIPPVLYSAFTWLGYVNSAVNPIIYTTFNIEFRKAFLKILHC", "assay": "Dopamine D2 receptor (DRD2) small molecule antagonists, cell-based qHTS assay (AID 1963595)", "details": "HEK293-DRD2 cAMP HTRF antagonist mode; series mostly up to 92.4 µM; activity change, negative = inhibition: at the top concentration", "description": "National Center for Advancing Translational Sciences [NCATS]\nDivision of Preclinical Innovation [DPI]\nU.S. Environmental Protection Agency [EPA]\nNational Institutes of Environmental Health Sciences [NIEHS]\nNational Toxicology Program [NTP]\nU.S. Food and Drug Administration [FDA]\nDRD2 is the D2 subtype of the dopamine receptor, which is coupled to Gi subtype of G protein-coupled receptor. This G protein-coupled receptor inhibits adenylyl cyclase activity. The DRD2-HEK293 cell line stably expressing D2 dopamine receptor can be used for screening agonists and antagonists of interactions between D2 and its ligands. The Hek293-DRD2 cAMP assay is based on HTRF technology. It measures changes of cAMP accumulation in response to Gi coupled GPCR activation or inhibition.\nTox21 Assay Protocol Summary:\nDRD2-Hek293 cells were dispensed at 600 cells/3uL/well in 1536-well white plates using a Multidrop Dispenser. After the assay plates were incubated at a 37 C/5% CO2 incubator for 24 h, 1 uL of Ro20-1724 at final concentration of 0.1 mM was transferred to the assay plate by a Flying Reagent Dispenser. Following Ro20-1724 addition, 23 nL of compound dissolved in DMSO, positive controls or DMSO only was added to the assay plates via Wako pintool station. The assay plates were incubated at room temperature for 10 min. Next, 1 uL of mixture of NKH477 (final concentration at 200 nM) and quinpirole (final concentration at 12 nM) was added into the plates. After the assay plates were incubated at room temperature for an additional 30 min, 2.5 ul/well of cAMP-d2 and 2.5 ul/well of anti-cAMP-cryptate were added respectively into the assay plates using a Flying Reagent Dispenser. The plates were incubated at room temperature for 1 h. The fluorescence intensity in the plates was measured at 340 nm excitation and 665 & 620 nm emission by an Envision plate reader.", "values": [{"smiles": "CCOC(=O)OCC", "activity change, negative = inhibition": "0.657%"}, {"smiles": "Nc1c(I)cc(I)c(C(=O)N(CCC(=O)O)c2ccccc2)c1I", "activity change, negative = inhibition": "2.78% [at 42.5 µM]"}, {"smiles": "C=Cc1ccc(S(=O)(=O)O)cc1", "activity change, negative = inhibition": "-18.9%"}, {"smiles": "O=c1[nH]nc(-c2ccc([N+](=O)[O-])o2)o1", "activity change, negative = inhibition": "-0.86%"}, {"smiles": "FC(F)(Cl)C(F)(Cl)Cl", "activity change, negative = inhibition": "1.49%"}, {"smiles": "Nc1nc2ccccc2n1Cc1ccc(F)cc1", "activity change, negative = inhibition": "0.342% [at 42.5 µM]"}, {"smiles": "O=S1(=O)CCCC1", "activity change, negative = inhibition": "-0.765%"}, {"smiles": "NC(Cc1c[nH]c2ccccc12)C(=O)O", "note": "(stereo not given)", "activity change, negative = inhibition": "3.77% [at 42.5 µM]"}, {"smiles": "CCOC(=O)C(C)Oc1ccc(Oc2nc3ccc(Cl)cc3o2)cc1", "note": "(stereo not given)", "activity change, negative = inhibition": "8.45%"}, {"smiles": "CCCCCCC#CC(=O)OC", "activity change, negative = inhibition": "0.0698%"}, {"smiles": "CC(=O)Oc1ccc([N+](=O)[O-])cc1CCl", "activity change, negative = inhibition": "8.32%"}, {"smiles": "O=C(O)c1cc(C(=O)O)cc(C(=O)O)c1", "activity change, negative = inhibition": "-10.4%"}, {"smiles": "CN1CC(=O)N2[C@H](c3ccc4c(c3)OCO4)c3[nH]c4ccccc4c3C[C@@H]2C1=O", "activity change, negative = inhibition": "-7.67% [at 42.5 µM]"}, {"smiles": "COC(=O)[C@@H](N)Cc1ccc(O)c(O)c1", "activity change, negative = inhibition": "2.02% [at 42.5 µM]"}, {"smiles": "CCCCCCCC/C=C\\CCCCCCCC(=O)N(C)CC(=O)O", "activity change, negative = inhibition": "3.88%"}, {"smiles": "CCO[Si](CCCS)(OCC)OCC", "activity change, negative = inhibition": "18.6%"}, {"smiles": "O=S(=O)(O)c1ccc(Nc2nc(Nc3ccc(/C=C/c4ccc(Nc5nc(Nc6ccc(S(=O)(=O)O)cc6)nc(N(CCO)CCO)n5)cc4S(=O)(=O)O)c(S(=O)(=O)O)c3)nc(N(CCO)CCO)n2)cc1", "activity change, negative = inhibition": "4% [at 42.5 µM]"}, {"smiles": "CC1CCCC1", "activity change, negative = inhibition": "8.09%"}, {"smiles": "OC[C@H]1O[C@@H](n2cnc3c(=S)nc[nH]c32)[C@H](O)[C@@H]1O", "activity change, negative = inhibition": "10.7% [at 42.5 µM]"}, {"smiles": "CCCCCCCCCCO[C@@H]1O[C@H](CO)[C@@H](O)[C@H](O)[C@H]1O", "activity change, negative = inhibition": "11.3%"}, {"smiles": "CCOc1ccc2nc(N)sc2c1", "activity change, negative = inhibition": "-9.62%"}, {"smiles": "CC(=O)N[C@@H](CCC(=O)O)C(=O)O", "activity change, negative = inhibition": "2.88% [at 42.5 µM]"}, {"smiles": "CC(C)(C)c1ccc(C(O)CCCN2CCC(C(O)(c3ccccc3)c3ccccc3)CC2)cc1", "note": "(stereo not given)", "activity change, negative = inhibition": "-3.72% [at 42.5 µM]"}, {"smiles": "Clc1ccc2nsnc2c1NC1=NCCN1", "activity change, negative = inhibition": "7.5% [at 42.5 µM]"}, {"smiles": "NC(=O)N(O)[C@@H]1COc2cc(OCc3ccccc3)ccc21", "activity change, negative = inhibition": "-2.68%"}, {"smiles": "Cc1ncc(COP(=O)(O)O)c(C=O)c1O", "activity change, negative = inhibition": "-0.416% [at 42.5 µM]"}, {"smiles": "COC(=O)c1ccc(C(=O)O)cc1", "activity change, negative = inhibition": "16%"}, {"smiles": "CC(C)n1c(/C=C/[C@@H](O)C[C@@H](O)CC(=O)O)c(-c2ccc(F)cc2)c2ccccc21", "activity change, negative = inhibition": "9.69%"}, {"smiles": "CCCCOC(=O)c1ccccc1C(=O)OCC(CC)CCCC", "note": "(stereo not given)", "activity change, negative = inhibition": "0.809%"}, {"smiles": "CC(CCc1ccc2c(c1)OCO2)NN", "note": "(stereo not given)", "activity change, negative = inhibition": "-4.02% [at 42.5 µM]"}, {"smiles": "c1ccc(Cc2ccccc2)cc1", "activity change, negative = inhibition": "-8.1%"}, {"smiles": "CC(C)(C)c1ccc(C(=O)O)cc1", "activity change, negative = inhibition": "0.19%"}, {"smiles": "O=C(O)Cc1cc(I)c(Oc2cc(I)c(O)c(I)c2)c(I)c1", "activity change, negative = inhibition": "5.39% [at 42.5 µM]"}, {"smiles": "O=C(O)Cn1cnnn1", "activity change, negative = inhibition": "0.368% [at 42.5 µM]"}, {"smiles": "O=C1c2ccccc2C(=O)c2cc(S(=O)(=O)O)ccc21", "activity change, negative = inhibition": "5.54%"}, {"smiles": "O=C(NO)C1(NS(=O)(=O)c2ccc(Oc3ccc(F)cc3)cc2)CCOCC1", "activity change, negative = inhibition": "-1.65%"}, {"smiles": "O=[N+]([O-])c1cccc(Cl)c1Cl", "activity change, negative = inhibition": "0.417%"}, {"smiles": "CN(C)CCN(C)CCO", "activity change, negative = inhibition": "1.1%"}, {"smiles": "CO", "activity change, negative = inhibition": "0.0437%"}, {"smiles": "CN(C)C(=O)COC(=O)Cc1ccc(OC(=O)c2ccc(N=C(N)N)cc2)cc1", "activity change, negative = inhibition": "25.6% [at 42.5 µM]"}]}]}
